Assay outcomes deposited in PubChem by several laboratories.
Sampled rows, rich in hits. Any-hit rate of the full collection: about 4.3%.
CF NFkB block: inhibitors of cystic fibrosis induced NF-kB | KKLEB NF-kB-GFP reporter, PAF-induced, GFP fluorescence overnight | actives 0.86% (n = 360,000) | inhibition, % at 5 µM;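 active means at least 50% inhibition at 5 µM, scaled per plate between neutral and stimulator controls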;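 further: PAF is a Pseudomonas aeruginosa culture filtrate used as stimulus; plate controls were PAF-stimulated DMSO wells for no effect and unstimulated DMSO wells for full effect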
TRPM1 prom inh: reduces MITF-dependent TRPM1 promoter luciferase signal; AID 488899; SK-MEL-5 TRPM1 promoter luciferase, 24 h; inhibition, % at 12.5 µM; actives 0.83% (n = 330,000);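 active means mean inhibition across replicates of 60% or more, whatever share of single replicates reaches that level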
HIF-2a inh: HIF-2a inhibition. inhibition, % at 18.8 µM. actives 0.72% (n = 360,000). 786-0 RCC cells HIF-2a reporter, luciferase luminescence, overnight;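 active means inhibition of the luminescence signal of 40% or more relative to plate controls, in a single-dose primary screen at 18.75 µM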
CHOP inh: CHOP inhibition in unfolded protein response | actives 3.8% (n = 220,000) | inhibition, % at 10 µM | CHO-K1 CHOP-promoter luciferase, tunicamycin-induced, 15-18 h | AID 2732;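 active means compounds that reduced the stress-induced luciferase reporter signal by more than about 70% of percent inhibition, limit read from the data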;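 further: 0% = tunicamycin plus vehicle and 100% = wells without tunicamycin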
Peg3 promoter: Peg3 promoter activity inhibition | HeLa PEG-Prom luciferase reporter, luminescence, overnight | inhibition, % at 20 µM | actives 1.7% (n = 360,000);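 active means inhibition of at least 50% at 20 µM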
KKLEB tox: counter-screen for CF NF-kB inhibitors: cytotoxicity | KKLEB CF airway cells viability, ATPlite luminescence, overnight; active compounds read low; cells stimulated with P. aeruginosa culture filtrate | actives 0.36% (n = 360,000) | activity change (cytotoxicity), % at 5 µM;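 active means corrected activity change at or below -50% at 5 µM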
An asterisk follows results filed as active; / = no result given.

SMILES	CF NFkB block	TRPM1 prom inh	HIF-2a inh	CHOP inh	Peg3 promoter	KKLEB tox
CCOc1cc(/C=C2\C(=O)ON=C2C)ccc1OCc1ccccc1	-16	49	67*	-30	89*	2
Cc1c(C(=O)N2CCN(c3ccccn3)CC2)sc2ncnc(N3CCN(c4ccccc4)CC3)c12	1	4	13	/	22	-4
Cc1c(-c2ccccc2)[n+](=O)c(-c2ccc(Cl)cc2)c(C)n1[O-]	27	0	8	12	2	-10
COc1ccccc1C(C(=O)c1ccccc1)c1ccc(O)cc1 (stereo unspecified)	/	/	9	/	/	/
Clc1ccc(N=c2ssnc2Cl)cc1	29	18	-70	20	-3	-1
Nc1nc(CN2CCN(c3ccccc3)CC2)nc(N2CCCc3ccccc32)n1	10	-3	14	16	2	-12
N#C/C(=C\c1ccc(N2CCOCC2)c([N+](=O)[O-])c1)c1nc2ccccc2[nH]1	14	-36	-147	53	12	-2
COc1ccc(C)cc1S(=O)(=O)N(C)CC(=O)N1CCCCCC1	-7	-4	7	5	75*	6
CCCCc1ncc(CN2CCC(n3nccc3NC(=O)c3ccccc3OC)CC2)[nH]1	15	-7	7	/	-6	-9
FC(F)(F)c1cc(-c2ccccc2)nc(N2CCOCC2)n1	23	-11	-1	90*	0	-3
NC(Cc1ccc(Cl)cc1)c1csc(Nc2ccc(C(=O)c3ccccc3)cc2)n1 (stereo unspecified)	9	/	2	/	97*	8
C[C@@H]1CC=C[C@H]2[C@H]1C(=O)N(Cc1ccccc1)[C@H]2c1ccc(F)c(/C=C/c2ccccc2)c1	25	2	10	23	6	-17
Clc1nssc1=Nc1ccccc1	-25	3	-12	86*	-13	3
CC(C)C(NC(=O)c1ccc(Cl)cc1Cl)C(=O)N1CCN(S(=O)(=O)c2ccccc2)CC1 (stereo unspecified)	-1	7	1	/	5	-4
CC(C)(C)OC(=O)N1CCC(NC(=O)c2nc[nH]c2C(=O)NCC(=O)OCc2ccccc2)CC1	16	-11	3	/	55*	-2
O=C1N(c2ccccc2)C[C@@H]2C[C@@H](c3cc4ccccc4o3)N3CCC[C@@]123	87*	40	-8	103*	105*	-66*
Oc1c(Br)cc(Br)cc1/C=N/Nc1ccc(Cl)nn1	3	66*	18	/	48	-20
Cc1ccc(-c2csc3ncnc(SCC(=O)c4ccc5c(c4)OCCO5)c23)cc1	8	15	15	23	27	-13
CCOC(=O)c1ccc(NC(=O)c2nc[nH]c2C(=O)NCCCCNC(=O)c2[nH]cnc2C(=O)Nc2ccc(C(=O)OCC)cc2)cc1	45	27	1	/	97*	-36
CCn1c(SCC(=O)Nc2sc3c(c2C#N)CCC(C(C)(C)C)C3)nnc1-c1ccco1 (stereo unspecified)	0	7	23	78*	-3	-10
CC1(C)CC(N2CCN(Cc3ccccc3)CC2)=CC(=[N+]2CCCCC2)C1	6	67*	5	1	12	8
COc1cc2sc3ccc(C#CC4(O)CCCCC4)cc3c(=O)c2cc1OC	4	-34	-130	/	-20	-36
C/C(=N/Nc1cc(-c2ccccc2)nc(-c2ccccc2)n1)c1ccc(O)cc1	-41	5	-234	75*	-106	14
NS(=O)(=O)c1ccc(N=Nc2c(-c3ccccc3)[nH]n(-c3nc(-c4ccccc4)cs3)c2=O)cc1	27	-31	-48	35	71*	11
Cc1cc(C)cc(NCc2cc(=O)oc3cc(-c4ccccc4)c(O)cc23)c1	13	19	12	103*	0	1
SMILES	CF NFkB block	TRPM1 prom inh	HIF-2a inh	CHOP inh	Peg3 promoter	KKLEB tox
CCOC(=O)N1CCN(C(=O)C[C@@H]2C[C@@]3(C(=O)OC)CCCCC=C3N(CCc3ccc(OC)c(OC)c3)C2=O)CC1	/	/	4	/	/	/
CC1=CSC2=NC(=O)/C(=C\c3cccn3-c3ccc([N+](=O)[O-])cc3)C(=N)N12	-9	-12	17	87*	19	-2
CC(C)C(=O)Nc1ccccc1Cc1ccccc1	8	0	15	11	-3	0
Cc1ccc(S(=O)(=O)N2CC(=O)N3CCN(CCN)C3C2)cc1 (stereo unspecified)	7	-2	8	/	-16	-8
O=C(/C=C/c1ccc2ccccc2n1)N1CCN(S(=O)(=O)c2ccc(F)cc2)CC1	30	52	14	34	17	-2
COc1ccc(-c2cc(C(F)(F)F)nc(SCC(=O)NCc3cccs3)n2)cc1	-7	-8	-25	70*	7	9
Cc1cc2cc(C(c3nnnn3Cc3ccco3)N3CCc4ccccc43)c(=O)[nH]c2cc1C (stereo unspecified)	0	9	9	86*	11	0
O=C1/C(=C/c2ccccc2F)SC(=S)N1CCC(=O)N1CCCCC1CCO (stereo unspecified)	-1	14	4	/	53*	1
Cc1ccc(CCC2C3=C(CCCC3=O)OC3=C2C(=O)CCC3)cc1	-17	13	19	21	18	-3
Cc1ccc(C(=O)NCC(=O)OCc2nc3ccsc3c(=O)[nH]2)cc1C	10	/	15	/	-7	-1
COc1ccc(NC(=O)C2Cc3c(-c4ccccc4Oc4ccccc4)ccnc3O2)cc1OC (stereo unspecified)	5	/	11	/	29	12
Cc1cc(N)ccc1-n1nc2ccccc2n1	-8	2	5	/	-53	7
CC1(C)CC(N2CCCC2)=CC(=[N+]2CCCCC2)C1	7	33	20	17	23	-3
Cc1cc(NC(=O)CSC2=NS(=O)(=O)c3cc(F)ccc3N2)no1	-6	5	5	/	-6	11
CCNC(=S)N(Cc1ccc2c(c1)OCO2)C1CC(=O)N(c2ccc(F)cc2)C1=O (stereo unspecified)	-3	8	22	73*	15	8
O=C(N/N=C/c1ccc(N2CCOCC2)cc1)c1ccncc1	-6	-8	-5	/	6	-4
O=C(COC(=O)c1ccc(F)c([N+](=O)[O-])c1)NC(=O)NCc1ccccc1	21	70*	33	/	97*	-1
